Screens (PubChem)
ERG Ets-DNA blk: blocks human ERG Ets domain binding to DNA. Potency, µM (doses to about 76.9 µM), hits mostly inhibitors. fluorescence polarization, His-ERG Ets domain / labelled DNA. P11308. actives 0.028% (n = 370,000); active means well fitted inhibition curve with a large enough effect in the polarisation, with a control signal flat; inconclusive means small, poorly fitted or top-dose-only effect, or effect the other way, or a change in a side signal; inactive means no such curve, though single readings can be large or run the other way; the % refers to the polarisation;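 further: polarization taken with two DNA probes labelled with fluorescein and Texas red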
Target sequence (P11308 whole entry, looked up, the tested form may be a part): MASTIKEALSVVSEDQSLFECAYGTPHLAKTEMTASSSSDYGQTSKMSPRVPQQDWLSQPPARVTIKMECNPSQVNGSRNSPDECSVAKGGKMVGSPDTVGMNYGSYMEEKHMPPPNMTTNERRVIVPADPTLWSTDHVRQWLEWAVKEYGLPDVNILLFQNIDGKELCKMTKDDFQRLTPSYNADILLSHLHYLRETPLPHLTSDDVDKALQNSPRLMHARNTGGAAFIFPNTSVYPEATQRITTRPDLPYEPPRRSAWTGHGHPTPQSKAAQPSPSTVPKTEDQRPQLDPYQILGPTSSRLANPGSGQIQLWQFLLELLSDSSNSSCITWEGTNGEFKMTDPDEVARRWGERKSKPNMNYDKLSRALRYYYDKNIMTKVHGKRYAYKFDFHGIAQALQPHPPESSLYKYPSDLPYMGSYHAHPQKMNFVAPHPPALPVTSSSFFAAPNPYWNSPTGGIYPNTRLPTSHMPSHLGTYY
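His-tagged ERG Ets domain (1 uM in the protein solution; 300mM KCl, 50mM Tris-HCl, 1mM EDTA, 1mM DTT, pH 7.5) received compound, then a probe mix of 5 nM fluorescein-DNA and 100nM Texas-615-DNA. Fluorescence polarization was read for both dyes.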
RORg inh: inhibitors of mouse ROR gamma transcriptional activity; actives 5.4% (n = 310,000); Potency, µM (highest dose often 53.6 µM), most hits filed as inhibitors; Drosophila S2 Gal4-RORgamma UAS-luciferase reporter, 20 h; further: nearly all actives have a fitted effect of over 60% in size
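Stably transfected Drosophila Schneider cells are the test system, with ROR gamma fused to Gal4 and luciferase under UAS control; luminescence is read after 20 hr of 700 uM copper sulfate induction at ambient temperature.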
Giardia killer: kills Giardia lamblia | Giardia lamblia trophozoite viability | activity change, % at 7.66 µM, hits read low | actives 0.15% (n = 340,000); in the data active means activity change below about -80%; inconclusive means between about -30% and that limit;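 further: parasites exposed to compound for two days anaerobically before the ATP read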
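Anaerobic 48 hrs incubation at 37 deg C of 100 trophozoites/well with test compounds; ATPLite 1-Step luminescence, 15-30 min RT, reports cellular ATP as viability.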
a7 integrin act: activators of alpha7 integrin expression for muscular dystrophy; alpha7betagal myoblasts, beta-gal FDG fluorescence, 48 h; Potency, µM (titrated, usually from 38.3 µM), actives largely listed as activators; actives 0.064% (n = 350,000); AID 624291; further: nearly all actives have a fitted effect of over 60% in size
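Alpha7betagal+/- myoblasts (passage 13) were plated 16-24 hr, then exposed to compounds (1:260 dilution of DMSO stock) for 48 hours at 37C. After MPER lysis, β-galactosidase reporter activity was read as FDG fluorescence (ex 480/em 540) after 30 minutes.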
Gal4-VP16 FLuc: Gal4-VP16 reporter inhibition counter-screen; actives 3.5% (n = 310,000); Potency, µM (series often up to 53.6 µM), most hits filed as inhibitors; Drosophila S2 Gal4-VP16 UAS-luciferase, luminescence, 20 h;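 further: Gal4-VP16 expression switched on by copper sulfate through the metallothionein promoter; nearly all actives have a fitted effect of over 50% in size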
Large screens that a line does not name were inactive. The full list was thinned out, with hits kept by preference. Unless noted, the call rests on the fitted dose curve; in most records, active means well fitted curve in the direction sought with a large enough effect; inconclusive means small, poorly fitted or top-dose-only effect, or another doubt; inactive means no such curve, though single readings can be large; an effect the other way counts as inactive or inconclusive.

CC1CCCN(Cc2ccc(OCc3ccccc3)cc2)C1 (centres undefined)	none
Cc1cccc(C(=O)Nc2cccc(OCc3cc(=O)n4cccc(C)c4n3)c2)c1	none (no result: RORg inh, Giardia killer, a7 integrin act, Gal4-VP16 FLuc)
CCCC(=O)NCC1(N(C)C)CCCCC1	none (no result: RORg inh, Giardia killer, a7 integrin act, Gal4-VP16 FLuc)
Cc1cc(C)n(CCNC(=O)c2cc(COc3ccc4ncccc4c3)on2)n1	RORg inh inconclusive, Gal4-VP16 FLuc inconclusive
COc1ccc2sc(NC(=O)c3ccco3)nc2c1	RORg inh 10µM, Giardia killer inconclusive, Gal4-VP16 FLuc inconclusive (no result: ERG Ets-DNA blk)
CC1(C)CC2CC(C)(CN2S(=O)(=O)c2ccc(C(=O)Nc3ccc(Cl)c(S(=O)(=O)N4CCOCC4)c3)cc2)C1 (centres undefined)	RORg inh inconclusive, Gal4-VP16 FLuc 13µM (no result: ERG Ets-DNA blk)
N#C/C(=N\Nc1ccc([N+](=O)[O-])cc1)C(N)=S	RORg inh inconclusive, Gal4-VP16 FLuc 12.6µM
NNC(=S)NC1CC2CC1C1C=CCC21 (centres undefined)	RORg inh 0.447µM, Gal4-VP16 FLuc 2.82µM
Cc1ccnc(NC(=O)Cc2ccc(-c3ccccc3)cc2)c1	RORg inh 11µM, Gal4-VP16 FLuc inconclusive
COC(=O)c1cn[nH]c1NC(=S)Nc1ccccc1C	RORg inh 5.6µM, Gal4-VP16 FLuc inconclusive
CN=c1scc(-c2ccccc2F)n1/N=C/c1ccc[nH]1	RORg inh 0.0224µM, Giardia killer inconclusive, Gal4-VP16 FLuc 0.631µM
Oc1cccc2ccc(/C=C/c3c(F)cccc3Cl)nc12	RORg inh 3.16µM, Gal4-VP16 FLuc inconclusive
CC(=O)N[C@@H](c1ccccc1)[C@]1(C)C[C@H]1[C@@H](C)C(=O)Nc1ccc2ccccc2c1	RORg inh 0.35µM (no result: ERG Ets-DNA blk, Giardia killer, a7 integrin act)
COCCn1c(=S)[nH]c2ccc(N(C)C)cc2c1=O	RORg inh 16µM, Gal4-VP16 FLuc inconclusive
O=C1CCCC=C1[C@@H](O)C1CCCCC1	none (no result: ERG Ets-DNA blk, Giardia killer, a7 integrin act)
COc1ccc(S(=O)(=O)NNC(=O)c2cc3cc4ccccc4nc3s2)cc1	RORg inh inconclusive, Gal4-VP16 FLuc 22.4µM
COc1ccc(/C=N/Nc2nnc(-c3ncc[nH]3)c3ccccc23)cc1	RORg inh 2.82µM, Gal4-VP16 FLuc 4.47µM
CC(=O)c1ccc(NC(=O)c2sc(-n3nc(C)c(Cc4ccc5c(c4)OCO5)c3C)nc2C)cc1	none (no result: RORg inh, Giardia killer, a7 integrin act, Gal4-VP16 FLuc)
CCn1c(C(=O)NCc2cc(Br)ccc2OC)cc2oc3ccccc3c21	none (no result: RORg inh, Giardia killer, a7 integrin act, Gal4-VP16 FLuc)
CC(C)Oc1ccc(C(=O)Nc2ncn[nH]2)cc1	RORg inh inconclusive, Gal4-VP16 FLuc inconclusive
CCS(=O)(=O)N1CCN(c2ccc([N+](=O)[O-])c(NCC3CCCO3)c2)CC1 (centres undefined)	a7 integrin act 10µM
CCc1ccc2c(c1)NC(c1cccnc1)=NC(c1ccc(C(C)(C)C)cc1)=N2	none (no result: RORg inh, Giardia killer, a7 integrin act, Gal4-VP16 FLuc)
FC(F)(F)c1ccccc1-n1c(-c2ccco2)n[nH]c1=S	RORg inh 14µM, Gal4-VP16 FLuc inconclusive
CCOC(=O)c1c(NC(=O)C(=O)N/N=C/c2ccccc2O)sc2c1CCCCC2	RORg inh 1µM, Gal4-VP16 FLuc 1.3µM
CCOC(=O)c1cc2c(nc1NC(=S)Nc1ccccc1)CC(C)(C)OC2	RORg inh 2.8µM, Gal4-VP16 FLuc inconclusive
COc1ccc(C(=O)NC(=S)Nc2ccccc2N2CCOCC2)cc1Br	RORg inh 6.3µM, Gal4-VP16 FLuc 6.3µM
O=C(N/N=C/C=C/c1ccccc1[N+](=O)[O-])c1cc(-c2ccccc2)n[nH]1	RORg inh 7.1µM, Gal4-VP16 FLuc 14µM
CC1CCN(c2nc(-c3ccc(C(C)(C)C)cc3)nc3ccccc23)CC1	none (no result: RORg inh, Giardia killer, a7 integrin act, Gal4-VP16 FLuc)
Cc1onc(-c2ccccc2)c1C(=O)NC(=S)Nc1sc2c(c1C#N)CCC(C)C2 (centres undefined)	RORg inh 2.8µM, Gal4-VP16 FLuc inconclusive
CNc1nnc(SCC(=O)N2c3ccccc3NC(=O)CC2C)s1 (centres undefined)	none (no result: RORg inh, Gal4-VP16 FLuc)
CCc1ccc(C(=O)c2cn(CC(=O)Nc3cc(C)ccc3C)c3nc(C)ccc3c2=O)cc1	none (no result: RORg inh, Giardia killer, a7 integrin act, Gal4-VP16 FLuc)
COc1ccc(CCn2c(S)nc3ccccc3c2=O)cc1	RORg inh 3.2µM, Gal4-VP16 FLuc inconclusive
S=c1[nH]nc(CCc2ccc(Cl)cc2)o1	RORg inh 7.9µM, Gal4-VP16 FLuc inconclusive
Cc1ccc(-c2nc(-c3ccncc3)no2)cc1Cl	a7 integrin act inconclusive
c1ccc(CNc2ccnc(-c3cccnc3)n2)cc1	none (no result: ERG Ets-DNA blk, Giardia killer, a7 integrin act)
NCCCC[C@H](N)C(=O)N[C@@H](CCCN=C(N)N)C(=O)N1CCC[C@H]1C(=O)N1CCC[C@H]1C(=O)NCC(=O)N[C@@H](Cc1ccccc1)C(=O)N[C@@H](CO)C(=O)N1CCC[C@H]1C(=O)N[C@@H](Cc1ccccc1)C(=O)O	none (no result: ERG Ets-DNA blk, Giardia killer, a7 integrin act)
CCCCC(=O)N1C/C=C\C(c2ccc(OC)cc2)N(Cc2ccc(F)cc2)C(=O)C1Cc1ccccc1 (centres undefined)	RORg inh inconclusive, Gal4-VP16 FLuc inconclusive (no result: ERG Ets-DNA blk, a7 integrin act)
COc1ccc(/C=C2\SC(=S)NC2=O)cc1OS(=O)(=O)c1ccc(NC(C)=O)cc1	none
Cc1ccc(C(=O)O[C@H](C(=O)O)[C@H](OC(=O)c2ccc(C)cc2)C(=O)O)cc1	none
CC(C)c1ccccc1NC(=S)NC1CCN(Cc2ccccc2)CC1	RORg inh 14µM, Gal4-VP16 FLuc 16µM
CCCn1c(NC(=O)CCS(=O)(=O)c2ccc(C)cc2)nc2ccccc21	none (no result: RORg inh, Gal4-VP16 FLuc)
O=C1OCC2=C1C(c1ccccc1)CC(=O)N2c1ccc(F)cc1 (centres undefined)	none
CCOc1ccc(NC(=S)Nc2cccnc2)cc1	RORg inh inconclusive
CCOC(=O)C(NCc1ccc(F)cc1)(NC(=O)c1ccccc1)C(F)(F)F (centres undefined)	none
Cc1cc(C)c2ccc(/C=N/O)nc2c1O	RORg inh 3.2µM, Gal4-VP16 FLuc 6.3µM
CCC1CC=CC2C1C(=O)N(Cc1ccccc1)C2c1ccc2ccccc2c1 (centres undefined)	Gal4-VP16 FLuc inconclusive (no result: ERG Ets-DNA blk, a7 integrin act)
CCOC(=O)C1CCN(CCC(=O)Nc2cc(C)ccc2C)CC1	none
Cc1cccc(-c2noc(-c3cc4ccccc4oc3=O)n2)c1	RORg inh 0.891µM, Gal4-VP16 FLuc inconclusive
CCOc1cc(N2CCOCC2)c(OCC)cc1NC(=O)Cc1ccccc1OC	Gal4-VP16 FLuc 22µM
COc1cccc(N2CCN(C3=NS(=O)(=O)C(c4ccc(C)cc4)=C3C)CC2)c1	none (no result: RORg inh, Giardia killer, a7 integrin act, Gal4-VP16 FLuc)
CC(C)(C)OC(=O)NCCCC[C@H](NC(=O)c1[nH]cnc1C(=O)N[C@@H](Cc1ccccc1)C(=O)OCc1ccccc1)C(=O)OC(C)(C)C	none (no result: RORg inh, Gal4-VP16 FLuc)
COc1ccccc1CNC(=O)c1c(-c2ccccc2Cl)noc1C	none
CCOC(=O)CNC(=O)CSc1nnc(NC(=O)c2ccc3c(c2)OCO3)s1	RORg inh 7.08µM, Giardia killer inconclusive, Gal4-VP16 FLuc inconclusive
O=C(Nc1nc2ccccc2[nH]1)c1ccccc1[N+](=O)[O-]	RORg inh 8.91µM, Gal4-VP16 FLuc 22.4µM
Cc1ccc(Cn2c(O)c(N=NC(=S)Nc3ccccc3F)c3cc(S(=O)(=O)N4CCOCC4)ccc32)cc1	RORg inh 2µM, Gal4-VP16 FLuc inconclusive
COc1ccc(OC)c(C(=O)/C=C/c2cccnc2)c1	RORg inh 7.94µM, Gal4-VP16 FLuc 2.82µM
O=S(=O)(Nc1ccc(C(F)(F)F)cc1)c1ccc2c(c1)OCCO2	none (no result: RORg inh, Giardia killer, a7 integrin act, Gal4-VP16 FLuc)
Cc1cccc(N2CCN(C(=O)CCCSc3nc4ccccc4[nH]3)CC2)c1C	RORg inh inconclusive, Gal4-VP16 FLuc 22µM
CN(CCc1ccccc1)C1CCCN(S(=O)(=O)N(C)C)C1 (centres undefined)	a7 integrin act inconclusive
